The record followed here is PubChem BioAssay AID1347414 (National Center for Advancing Translational Sciences (NCATS), 2020).

Results filed as inconclusive are left out. Where a call stands in place of a potency, no number is given. The source made the active and inactive calls. Calls follow the shape of the dose curve; as a rule, active = well fitted inhibition curve with a large enough effect; inconclusive = small, poorly fitted or top-dose-only effect; inactive = no such curve, though single readings can be large or run the other way. Numbered stars: 1 amine (or outer) side, 2 acyl side, 3 side chain; on linkers, the order of the positions; unused ones are H or OH. Bridge positions count the residues as written; N and C are the ends. Square brackets hold non-standard residues; d marks the D form. Peptide text beside a SMILES is read from it. I, II: the chains in the order shown. Actinocin(9to1) = Cc1c2oc3c(C)ccc(C(=O)[*:1])c3nc-2c(C(=O)[*:2])c(N)c1=O; NMeV = CN[C@H](C(=O)O)C(C)C; Sar = CNCC(=O)O
Potency is read from the fitted curve at half-maximal effect.

This assay can be described thus: qHTS to identify inhibitors of the type 1 interferon - major histocompatibility complex class I in skeletal muscle: Secondary screen by immunofluorescence. Also: nearly all actives have a fitted effect of over 70% in size. As to conditions: C25cl48 myoblasts, IFN-b induced HLA-ABC immunofluorescence, 24 h, Viability; series mostly up to 49.8 µM. Put shortly:
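HLA-ABC immunofluorescence, with nuclear and cell-body stains, was quantified by laser scanning cytometry. Read-out followed 24 h of IFN-beta (4.0 ng/ml) stimulation of C25cl48 human myoblasts with compounds titrated 1:3 over 11 points from 50 uM, with ruxolitinib as inhibitor control.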
Background: qHTS replaces the single test concentration by a dilution series.
Turning to `CC(C)CC(=O)Nc1n[nH]c2c1CN(C(=O)C1CCN(C)CC1)C2(C)C`, the Potency result is “inactive”. `CN(c1ncccc1CNc1nc(Nc2ccc3c(c2)CC(=O)N3)ncc1C(F)(F)F)S(C)(=O)=O`: the Potency result was “inactive”. The entry for `CCNC(=O)c1noc(-c2cc(C(C)C)c(O)cc2O)c1-c1ccc(CN2CCOCC2)cc1` is “inactive”; for `COc1cccc2c1C(=O)c1c(O)c3c(c(O)c1C2=O)C[C@@](O)(C(=O)CO)C[C@@H]3O[C@H]1C[C@H](N)[C@@H](O)[C@H](C)O1` it is “inactive”.

Regarding `CC(C)(C)c1cnc(CSc2cnc(NC(=O)C3CCNCC3)s2)o1`, the Potency result was “inactive”. `CN1CCC(c2c(O)cc(O)c3c(=O)cc(-c4ccccc4Cl)oc23)C1CO` (stereo not drawn): the Potency result was “inactive”. Regarding `CC[C@H](CC#N)OC(=O)N[C@@H](C)c1cccc(NC(=O)Nc2ccc(-c3cnco3)c(OC)c2)c1`, the Potency result is “inactive”. With `NC(=O)c1cnc2[nH]ccc2c1NC1C2CC3C[C@H]1CC(O)(C3)C2` (stereo partly drawn), the Potency entry is “inactive”. On to `COc1cc(Nc2ncc(F)c(Nc3ccc4c(n3)NC(=O)C(C)(C)O4)n2)cc(OC)c1OC`, for which the Potency entry was “inactive”. Take `COc1ncc(Nc2ncc(C(C)N3CCN(S(C)(=O)=O)CC3)cc2-c2nc(C)nc(N)n2)cc1F` (stereo not drawn): the Potency result was “inactive”. For `C[C@]12C=CC(=O)C=C1CC[C@H]1[C@@H]3C[C@@H](O)[C@](O)(C(=O)CO)[C@@]3(C)C[C@H](O)[C@@]12F`, the Potency entry is “inactive”.

Take `C=C1C(=O)O[C@@H]2[C@H]3O[C@]3(C)CC/C=C(\C)CC[C@@H]12`: the Potency was 11.5 µM (active). Consider `O=C1NC(=O)[C@@H](c2c[nH]c3ccccc23)[C@H]1c1cn2c3c(cccc13)CCC2`, for which the Potency result was “inactive”. The result for `Cc1c2oc3c(C)ccc(C(=O)N[C@@H]4C(=O)N[C@H](C(C)C)C(=O)N5CCC[C@H]5C(=O)N(C)CC(=O)N(C)[C@@H](C(C)C)C(=O)O[C@@H]4C)c3nc-2c(C(=O)N[C@@H]2C(=O)N[C@H](C(C)C)C(=O)N3CCC[C@H]3C(=O)N(C)CC(=O)N(C)[C@@H](C(C)C)C(=O)O[C@@H]2C)c(N)c1=O` (I: T[dV]P[Sar][NMeV] / II: T[dV]P[Sar][NMeV]; ester I:1-I:C, II:1-II:C; linker I:N-II:N via Actinocin(9to1)) reads “inactive”; that for `COc1c(C)cnc(Cn2cnc3c(Cl)nc(N)nc32)c1C`, “inactive”; that for `OC1CCC(Oc2cccc3cnc(Nc4ccc5nc[nH]c5c4)nc23)CC1` (stereo not drawn), “inactive”. Turning to `CC(=O)Nc1ccc([C@H](C)C(=O)Nc2ncc(C(C)C)s2)cc1`, the Potency entry is “inactive”. The entry for `CCCCc1nc2cc(/C=C/C(=O)NO)ccc2n1CCN(CC)CC` is “inactive”; for `Cc1cnc(Nc2ccc(N3CCN(C)CC3)cc2)nc1Nc1cccc(S(=O)(=O)NC(C)(C)C)c1` it is 20.5 µM (active); for `CN1CCN(C(=O)c2ccc3cc(CCNc4ncnc5ccc(C#N)cc45)ccc3c2)CC1` it is “inactive”. Consider `C/C=C1\NC(=O)[C@H]2CSSCCC=C[C@H](CC(=O)N[C@H](C(C)C)C(=O)N2)OC(=O)[C@H](C(C)C)NC1=O`, for which the Potency was 8.14 µM (active). As to `COc1cccc2c1C(=O)c1c(O)c3c(c(O)c1C2=O)C[C@@](O)(C(=O)CO)C[C@@H]3O[C@H]1C[C@H](N)[C@H](O)[C@H](C)O1`, the Potency entry is “inactive”. For `Cc1cc(-n2c(=O)ccc3cnc4[nH]ccc4c32)ccc1F`, the Potency entry was “inactive”. For the molecule `CN(C)Cc1c(C(=O)NCCOc2ccc(C(=O)NO)cc2)oc2ccccc12`, the Potency result was “inactive”. The result for `COc1cccc2c1C(=O)c1c(O)c3c(c(O)c1C2=O)C[C@@](O)(/C(CO)=N/NC(=O)CCCCCN1C(=O)C=CC1=O)C[C@@H]3O[C@H]1C[C@H](N)[C@H](O)[C@H](C)O1` reads “inactive”; that for `COc1cc(F)ccc1-c1ncnc(Nc2cccc(CS(C)(=N)=O)c2)n1` (stereo not drawn), “inactive”; that for `CC(C)c1nn(-c2c(Cl)cccc2Cl)c2nc(Cc3ccc(OCCO)cc3)[nH]c(=O)c12`, “inactive”.

As for `C=C1C(=O)O[C@@H]2[C@H]3O[C@]3(C)CCC=C(C)CC[C@@H]12`, the Potency was 8.14 µM (active). As for `N#CCC1(n2cc(-c3ncnc4[nH]ccc34)cn2)CN(C2CCN(C(=O)c3ccnc(C(F)(F)F)c3F)CC2)C1`, the Potency result is “inactive”. On to `CN1CC[C@H](c2c(O)cc(O)c3c(=O)cc(-c4ccccc4Cl)oc23)[C@H](O)C1`, for which the Potency result was “inactive”. For the molecule `CC(C)(C)c1nc2c3cc[nH]c(=O)c3c3cc(F)ccc3c2[nH]1`, the Potency entry was “inactive”. Turning to `O=C1Nc2ccccc2C1(c1ccc(O)cc1)c1ccc(O)cc1`, the Potency result is “inactive”. `COc1cccc(-c2cc(F)ccc2[C@H]2Cc3nc(N)nc(C)c3C(=O)N2)n1`: the Potency result was “inactive”. On to `NC(=O)Nc1sc(-c2ccc(F)cc2)cc1C(N)=O`, for which the Potency result is “inactive”. As for `CC(=O)Oc1ccc(C2(c3ccc(OC(C)=O)cc3)C(=O)Nc3ccccc32)cc1`, the Potency result was “inactive”. For the molecule `COc1ccc(-c2nc(N3CCOCC3)c3sc(CN(C)c4ncc(C(=O)NO)cn4)cc3n2)cn1`, the Potency entry was “inactive”. Consider `Cc1c(C(=O)Nc2ccc(Oc3ccnc4[nH]cc(-c5ccccc5)c34)c(F)c2)c(=O)n(-c2ccc(F)cc2)n1C`, for which the Potency result is “inactive”.

`CC(C)C[C@H](NC(=O)CNC(=O)c1cc(Cl)ccc1Cl)B1OC(=O)CC(CC(=O)O)(C(=O)O)O1` (stereo partly drawn): the Potency entry is “inactive”.
